# Experimental data published in PMC5540273 (PLoS ONE, 2017).
# System: MKNK1
# Conditions: concentration: 1 μM,replicates: in singlicate; n = 1
# 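Also: KINOMEscan kinase panel screen.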
row,SMILES,%Inh [%]
1,CCN(CC)CCOc1ccc(Nc2ncc3cc(-c4c(Cl)cccc4Cl)c(=O)n(C)c3n2)cc1 [SB-601273],90
2,CNC(=O)c1ccccc1Sc1ccc2c(/C=C/c3ccccn3)n[nH]c2c1,0
3,C[C@@H](Oc1cc(-c2cnn(C3CCNCC3)c2)cnc1N)c1c(Cl)ccc(F)c1Cl,0
4,C[C@@H]1CCN(C(=O)CC#N)C[C@@H]1N(C)c1ncnc2[nH]ccc12,0
5,Cl.Cl.NC[C@H](CC1CCCCC1)NC(=O)c1cc(Br)c(-c2ccnc3[nH]ccc23)s1 [GSK1581427],13
6,C=CC(=O)Nc1cc2c(Nc3ccc(F)c(Cl)c3)ncnc2cc1OCCCN1CCOCC1 [GW781483],0
7,COc1ccc(C[C@@H](CN)NC(=O)c2cc(Br)c(-c3ccnc4[nH]ccc34)s2)cc1.Cl.Cl [GSK1389063],13
8,Cc1cc(C(=O)Nc2ccc(Oc3ccc4nc(NC(=O)C5CC5)cn4n3)cc2)nn1-c1ccccc1,1
9,CCN(CC)CCCCNc1ncc2cc(-c3c(Cl)cccc3Cl)c(NC(=O)NC(C)(C)C)nc2n1,1
10,CN(C)CC(O)COc1ccc(Nc2nccc(-c3cnn4nc(N5CCOCC5)ccc34)n2)cc1 (stereo not drawn) [GW767488],41
11,Cc1ccc(-n2nc(C(C)(C)C)cc2NC(=O)Nc2ccc(OCCN3CCOCC3)c3ccccc23)cc1 [GW839464],14
12,CC(C)N1C(=O)Cc2cc(Nc3ncc(C(F)(F)F)c(NCc4cccc(S(C)(=O)=O)c4)n3)ccc21,3
13,C[C@H]1Oc2cc(cnc2N)-c2c(nn(C)c2C#N)CN(C)C(=O)c2ccc(F)cc21,0
14,CN(C)CCOc1ccc(-c2cc(-c3c[nH]nc3-c3ccccn3)ccn2)cc1 [GW835314],0
15,Cl.Cl.NC[C@H](Cc1ccc(C(F)(F)F)cc1)NC(=O)c1cc(Br)c(-c2ccnc3[nH]ccc23)s1 [GSK1487252],0
16,CCn1c(-c2nonc2N)nc2c(C#CC(C)(C)O)nc(OCCN)cc21.Cl.Cl [GSK902056],0
17,Cl.Cl.Nc1nc(-c2ccc3c(N)n[nH]c3c2)cc(N2CCCC(NC(=O)c3ccccc3)C2)n1 (stereo not drawn) [GSK2286775],12
18,Nc1nc(Nc2ccccc2)cc(-c2ccc3c(N)n[nH]c3c2)n1 [GSK2225749],9
19,O=C(NCCNc1ccnc(NCc2ccc(F)cc2)n1)c1cc2ccccc2s1 [GSK1379944],8
20,CC(C)Nc1cc(-c2ccc3c(N)n[nH]c3c2)nc(N)n1 [GSK2221681],31
21,Cl.Oc1cc(-c2nc(-c3ccccc3)[nH]c2-c2ccncc2)ccc1Cl [SB-386023],0
22,Cc1n[nH]c2ccc(-c3cc(OC[C@@H](N)Cc4ccccc4)cnc3-c3ccoc3)cc12.O=C(O)C(F)(F)F.O=C(O)C(F)(F)F [GSK507358],0
23,Cc1ccc2c(-c3ccncc3)c(-c3ccc(F)cc3)nn2c1.Cl [GW461484],23
24,Cc1occc1-c1nc(N)c(OC[C@@H](N)Cc2c[nH]c3ccccc23)cc1-c1cc2c(C)n[nH]c2cn1 [GSK1660450],0
25,NC(=O)c1cc(-c2ccccc2)cc2c(C3CCNCC3)c[nH]c12 [GSK301362],0
26,Cc1cc2cn[nH]c2cc1-c1cccc2c(N)c(C(N)=O)nnc12,11
27,O=C(NCCCN1CCOC1=O)c1cnc(NCc2cc(Cl)ccc2Cl)nc1NC1CCCC1,11

# System: MKNK2
# Conditions: concentration: 1 μM,replicates: in singlicate; n = 1
row,SMILES,%Inh [%]
1,CCN(CC)CCOc1ccc(Nc2ncc3cc(-c4c(Cl)cccc4Cl)c(=O)n(C)c3n2)cc1 [SB-601273],26
2,CNC(=O)c1ccccc1Sc1ccc2c(/C=C/c3ccccn3)n[nH]c2c1,0
3,C[C@@H](Oc1cc(-c2cnn(C3CCNCC3)c2)cnc1N)c1c(Cl)ccc(F)c1Cl,32
4,C[C@@H]1CCN(C(=O)CC#N)C[C@@H]1N(C)c1ncnc2[nH]ccc12,0
5,Cl.Cl.NC[C@H](CC1CCCCC1)NC(=O)c1cc(Br)c(-c2ccnc3[nH]ccc23)s1 [GSK1581427],88
6,C=CC(=O)Nc1cc2c(Nc3ccc(F)c(Cl)c3)ncnc2cc1OCCCN1CCOCC1 [GW781483],76
7,COc1ccc(C[C@@H](CN)NC(=O)c2cc(Br)c(-c3ccnc4[nH]ccc34)s2)cc1.Cl.Cl [GSK1389063],97
8,Cc1cc(C(=O)Nc2ccc(Oc3ccc4nc(NC(=O)C5CC5)cn4n3)cc2)nn1-c1ccccc1,0
9,CCN(CC)CCCCNc1ncc2cc(-c3c(Cl)cccc3Cl)c(NC(=O)NC(C)(C)C)nc2n1,0
10,CN(C)CC(O)COc1ccc(Nc2nccc(-c3cnn4nc(N5CCOCC5)ccc34)n2)cc1 (stereo not drawn) [GW767488],83
11,Cc1ccc(-n2nc(C(C)(C)C)cc2NC(=O)Nc2ccc(OCCN3CCOCC3)c3ccccc23)cc1 [GW839464],0
12,CC(C)N1C(=O)Cc2cc(Nc3ncc(C(F)(F)F)c(NCc4cccc(S(C)(=O)=O)c4)n3)ccc21,45
13,C[C@H]1Oc2cc(cnc2N)-c2c(nn(C)c2C#N)CN(C)C(=O)c2ccc(F)cc21,0
14,CN(C)CCOc1ccc(-c2cc(-c3c[nH]nc3-c3ccccn3)ccn2)cc1 [GW835314],13
15,Cl.Cl.NC[C@H](Cc1ccc(C(F)(F)F)cc1)NC(=O)c1cc(Br)c(-c2ccnc3[nH]ccc23)s1 [GSK1487252],19
16,CCn1c(-c2nonc2N)nc2c(C#CC(C)(C)O)nc(OCCN)cc21.Cl.Cl [GSK902056],0
17,Cl.Cl.Nc1nc(-c2ccc3c(N)n[nH]c3c2)cc(N2CCCC(NC(=O)c3ccccc3)C2)n1 (stereo not drawn) [GSK2286775],27
18,Nc1nc(Nc2ccccc2)cc(-c2ccc3c(N)n[nH]c3c2)n1 [GSK2225749],56
19,O=C(NCCNc1ccnc(NCc2ccc(F)cc2)n1)c1cc2ccccc2s1 [GSK1379944],12
20,CC(C)Nc1cc(-c2ccc3c(N)n[nH]c3c2)nc(N)n1 [GSK2221681],66
21,Cl.Oc1cc(-c2nc(-c3ccccc3)[nH]c2-c2ccncc2)ccc1Cl [SB-386023],12
22,Cc1n[nH]c2ccc(-c3cc(OC[C@@H](N)Cc4ccccc4)cnc3-c3ccoc3)cc12.O=C(O)C(F)(F)F.O=C(O)C(F)(F)F [GSK507358],0
23,Cc1ccc2c(-c3ccncc3)c(-c3ccc(F)cc3)nn2c1.Cl [GW461484],37
24,Cc1occc1-c1nc(N)c(OC[C@@H](N)Cc2c[nH]c3ccccc23)cc1-c1cc2c(C)n[nH]c2cn1 [GSK1660450],7
25,NC(=O)c1cc(-c2ccccc2)cc2c(C3CCNCC3)c[nH]c12 [GSK301362],13
26,Cc1cc2cn[nH]c2cc1-c1cccc2c(N)c(C(N)=O)nnc12,23
27,O=C(NCCCN1CCOC1=O)c1cnc(NCc2cc(Cl)ccc2Cl)nc1NC1CCCC1,0
